Drawing on ChEMBL document CHEMBL4513216, “Probing the Open Global Health Chemical Diversity Library for Multistage-Active Starting Points for Next-Generation Antimalarials” (ACS Infect Dis, 2020), this text covers INHIBITION for 54 compounds.

Structures are written as SMILES. Screen size: about 69,000 compounds; about 8,600 (12%) showed an effect of 50% or more. The list comes from a sample in which strong results are over-represented; it also holds similar structures and randomly drawn compounds.

The assay deals with Plasmodium berghei. Description: Screen against P. berghei liver stage (PbLuc), transformed with Luciferase, at 10uM. It is filed as functional, HepG2. The conditions noted are these: tested at 10 uM.
Consider `O=C(c1cnccn1)N1C[C@@H]2C[C@@H](c3nc(C4CC4)cs3)O[C@@H]2C1`, for which the INHIBITION was 10.7%.
The value for `Cn1ccc(CN2CCC3(CC2)CC(Nc2ccccn2)CO3)n1` (centres undefined) was 37.9%; that for `O=C(NC1CCN(c2cccc(OC(F)(F)F)c2)C1=O)C1CC1` (centres undefined) was 61.1%.
The value for `O=C(c1ncccn1)N1CC[C@H]2OCC[C@@]2(COc2ccccn2)C1` was -1.15%; that for `N#Cc1ccc(OC[C@]23COC[C@H]2CN(c2ncccn2)C3)nc1` was -7.29%.
The figure for `Cc1cnn(CC2CCCCN2C(=O)c2csc(C)n2)c1` (centres undefined) is 23.5%; for `CCCNC(=O)NC(=O)CNC(C)(C)c1ccc2c(c1)OCCO2` it is -4.94%; for `O=C(c1ccccc1F)N1CC[C@@H]2CN(c3ncccn3)CCO[C@@H]2C1` it is 69.5%.
As for `Fc1ccc(OCCNCCn2cccn2)cc1`, the INHIBITION is given as 0.914%.
The figure for `CN1CCC(N2CCOC[C@H]2c2nc(-c3ccncc3)c[nH]2)CC1` is 35.8%; for `CCOCCn1nc(C)cc1C(=O)N1CCC2(CC1)[C@H](O)C[C@@H]2OCC` it is 9.63%.
The value for `Cc1nn(C)c(C)c1CC(=O)N1CCCC(n2ccnc2)C1` (centres undefined) was 44.3%; that for `CCOc1ccc(OC2CCCN(c3cnn(C)c3)C2=O)cc1` (centres undefined) was 25.8%.
Take `Cc1ccc(OCc2occc2C(=O)N2CCOC(C(=O)O)C2)cc1` (centres undefined): the INHIBITION worked out at -0.71%.
The value for `CC(c1nc(C2CC2)no1)N1CCN(CCN2CCCC2=O)CC1` (centres undefined) was -65.2%; that for `CC(C)(C)c1cnc(CN2CCC[C@H]2CO)o1` was 34.1%.
The value for `COCCN1CCCC1c1nccnc1Nc1ncc(C)s1` (centres undefined) was 8.53%; that for `CC(CN1CCCCCC1)NCc1nncn1C1CCCCC1` (centres undefined) was 75.4%; that for `c1csc(CN2CCOCC3(CCN(C4CCOCC4)C3)C2)n1` (centres undefined) was 63.1%.
The figure for `CSCCC(NC(=O)C1CC1)C(=O)N(C)Cc1ccsc1` (centres undefined) is 42.6%.
As for `CNC(=O)c1ccc(C(=O)N2CCCC2c2c(C)nn(C)c2C)cn1` (centres undefined), the INHIBITION is listed as 31.2%.
With `Cc1ncsc1C(=O)NCCNC(=O)c1cccs1`, the INHIBITION worked out at 10.2%.
The value for `Cc1nc(CN2CCN(c3cc(CCN)ncn3)CC2)cs1` was 17.2%; that for `COCCO[C@H]1CCN(C(=O)c2cc(C)on2)[C@H]1Cc1ccccc1` was 28.2%.
The value for `N#Cc1ccccc1OCCN1CCC(C(=O)N2CCOCC2)CC1` was 70.3%; that for `CC(C)(CN)NS(=O)(=O)c1cccc(F)c1F` was 19%.
For `CN(Cc1ccco1)C[C@H]1OC[C@@H]2CCN(Cc3ccncc3)C[C@@H]21`, the INHIBITION was -46.8%.
Turning to `Cc1nn(C)c(C)c1C1COCCN1C(=O)CSC(C)(C)C` (centres undefined), the INHIBITION is listed as 37.6%.
Take `O=C(c1ccncn1)N1C[C@@H]2CN(Cc3cccnc3)CCO[C@@H]2C1`: the INHIBITION is reported as 17.5%.
The figure for `CC(C)c1noc(CCC(=O)N2CCN(Cc3ccncc3)CC2)n1` is 37.9%; for `N#Cc1ccc(C(=O)NS(=O)(=O)c2ccc(C#N)c(Cl)c2)cc1` it is 57.2%.
Turning to `CCn1cnnc1CNC(=O)NC(C)C(C)C` (centres undefined), the INHIBITION is reported as 10%.
The figure for `Cc1cc(N2CCN(C(=O)Cc3c(C)nc(C)[nH]c3=O)CC2)cc(C)n1` is 14.9%; for `O=C(O)c1ccc(N2CCC(Cc3ccccc3)CC2)nn1` it is -23.2%.
The figure for `COCCC1COC2(CCN(C(=O)c3cccnc3)CC2)C1` (centres undefined) is 34.6%.
As to `Cc1nn(C)c(C)c1C(C)NCc1ccsc1` (centres undefined), the INHIBITION was determined as -14.5%.
As for `Cc1nnc(N2CCCC3(CN(Cc4ccncc4)CCO3)C2)o1` (centres undefined), the INHIBITION stood at 10.1%.
As to `Cc1nc(CN(Cc2cccs2)C2CCS(=O)(=O)C2)oc1C` (centres undefined), the INHIBITION was 19.5%.
The figure for `O=C(O)Cn1ccc(=O)c2ccc(Cl)cc21` is 11.1%.
The value for `Cc1cc(C(=O)N(C)Cc2cccs2)nc(N2CCCCC2)n1` was 52.4%.
Take `COCCCC(=O)NCc1cccc(NC(N)=O)c1`: the INHIBITION was found to be 15.8%.
The figure for `O=C(N1CCCC1)N1C[C@@H](OCc2cccnc2)[C@H]2OCCC[C@H]21` is -55.7%; for `COc1ccc(CC(=O)NC2CCN(CC(F)F)CC2)cc1OC` it is 14.4%; for `CCCN1CCC(NCc2cccc(CN3CCOC(C)C3)c2)CC1` (centres undefined) it is 21.1%.
As for `NC(=O)c1cccc(C2CCN(c3ncccn3)CC2)n1`, the INHIBITION is recorded as 52.7%.
With `Cc1ccc(C(=O)N2CC(c3cccnc3)C2)cc1N1CCNC1=O`, the INHIBITION came to 56.7%.
The figure for `COCCC(=O)N1CCCCC1c1ccc(F)cc1` (centres undefined) is 48%; for `COC(=O)CCN(C)Cc1cc(Br)cs1` it is 60.2%; for `COC[C@@]12CC[C@@H](N3CCOCC3)C[C@H]1CCN(c1ncccn1)C2` it is 53.5%.
The value for `Cc1nn(C)c(C)c1-c1ccc(=O)n(C(C)C(=O)NC(C)(C)C)n1` (centres undefined) was 4.02%.
The value for `c1ccc(OCc2nnc3n2CCN(Cc2ccco2)C3)nc1` was 24.9%.
Turning to `COCC(=O)N1CCN(c2cc(C)nc(C3CCCN3C(C)=O)c2)CC1` (centres undefined), the INHIBITION is 32.3%.
Consider `Cc1ncc(C(=O)NCCNC(=O)c2ccccc2)s1`, for which the INHIBITION was 0.411%.
As for `N#Cc1cccc(N2CCC(CO)(CCc3ccccc3)CC2)n1`, the INHIBITION was found to be 51.7%.
